High-throughput results: PubChem, several laboratories
Compounds with a hit are over-represented: about 1.4% of the library has one in this group of screens.
HTR5A inv ag – counter-screen for OPRM1-OPRD1 inverse agonists: human HTR5A inverse agonism. 340,000 tested, 0.083% active. inhibition, % at 9.3 µM. HTR5A cell line, luminescence; in the data active means inhibition mostly above about 23%, no sharp cut-off; inactive means mostly below about 18%;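 further: 0% = cells with DMSO and 100% = no-cell wells with DMSO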
MOR-DOR ag – OPRM1-OPRD1 heterodimerization agonism; cells, luminescence; activation, % at 9.3 µM; 340,000 tested, 0.3% active; AID 504326; in the data active means activation above about 18%;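 further: 0% = vehicle-treated cells and 100% = reference agonist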
Target sequence (P35372 whole entry, looked up): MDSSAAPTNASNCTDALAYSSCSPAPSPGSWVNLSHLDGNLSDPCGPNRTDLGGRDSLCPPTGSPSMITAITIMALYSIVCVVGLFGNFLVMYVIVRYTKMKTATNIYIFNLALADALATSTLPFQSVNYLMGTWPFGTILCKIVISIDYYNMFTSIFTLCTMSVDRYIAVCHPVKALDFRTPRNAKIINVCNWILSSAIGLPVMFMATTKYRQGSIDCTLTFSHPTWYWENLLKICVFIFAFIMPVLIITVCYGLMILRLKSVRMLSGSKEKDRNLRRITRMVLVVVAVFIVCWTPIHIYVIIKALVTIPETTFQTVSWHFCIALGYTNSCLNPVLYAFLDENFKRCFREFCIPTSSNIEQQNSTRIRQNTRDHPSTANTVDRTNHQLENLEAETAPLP
Target sequence (P41143 whole entry, looked up): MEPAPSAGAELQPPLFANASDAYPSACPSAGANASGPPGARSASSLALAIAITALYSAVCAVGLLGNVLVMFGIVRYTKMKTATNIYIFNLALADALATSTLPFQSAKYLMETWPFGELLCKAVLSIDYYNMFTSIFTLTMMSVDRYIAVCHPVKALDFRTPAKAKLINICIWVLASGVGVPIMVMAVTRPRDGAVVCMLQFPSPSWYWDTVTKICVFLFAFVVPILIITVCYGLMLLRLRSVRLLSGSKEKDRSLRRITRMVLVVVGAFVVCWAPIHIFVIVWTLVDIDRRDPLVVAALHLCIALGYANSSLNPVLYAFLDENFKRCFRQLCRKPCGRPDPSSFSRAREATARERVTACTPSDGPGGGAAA
p-CIP stab down – compounds decreasing mouse p/CIP protein stability; F442A p/CIP-EGFP cells, EGFP fluorescence, 16 h; decrease of EGFP signal, % at 10 µM; 290,000 tested, 0.01% active;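 active means EGFP signal decrease of at least 30% at 10 µM or well 3 SD below plate mean, unless failing retest; inactive means the rest, including hits failing retest or dose response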
MIN6 prolif-1 – induces beta-cell replication in MIN6 cells. MIN6 cells proliferation, ATPlite luminescence, 48 h; cells starved in 0.2% serum; 100% = growth in 10% serum. proliferation, % at 10 µM. 330,000 tested, 0.29% active;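 active means compounds whose signal lies at least 3.5 SD above the mean of all wells on their plate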;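 further: 0% = DMSO-treated cells in low-serum medium and 100% = 10% serum control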
MOR-DOR inv ag – mu-delta opioid heterodimer inverse agonism; inhibition, % at 9.3 µM; 340,000 tested, 0.21% active; cell-based MOR-DOR heterodimer luminescence; P35372+P41143; in the data active means inhibition above about 22%, passing the limit was not always enough;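 further: 0% = cells with DMSO and 100% = wells without cells with DMSO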
HTR5A ag – counter-screen for OPRM1-OPRD1 agonists: human HTR5A agonism. 340,000 tested, 0.61% active. activation, % at 9.3 µM. P47898. HTR5A agonist assay, luminescence, cell-based; in the data active means activation mostly above about 9.5%, no sharp cut-off; inactive means mostly below about 7.6%;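 further: 0% = cells with vehicle only and 100% = reference agonist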
MIN6 prolif-2 – MIN6 beta-cell replication induction, confirmed. 920 tested, under 10 active. shares compounds with MIN6 prolif-1. proliferation increase, % at 50 µM. MIN6 beta-cell proliferation, ATPlite luminescence, 48 h; cells kept in 0.2% serum; scaled between 0.2% and 10% serum. AID 463095;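 active means proliferation increase above 40% at any of the four tested concentrations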
* hit, by the source's call; . = no result given.

SMILES	HTR5A inv ag	MOR-DOR ag	p-CIP stab down	MIN6 prolif-1	MOR-DOR inv ag	HTR5A ag	MIN6 prolif-2
CC(C)Sc1nc2c(cnn2-c2ccc(Cl)cc2)c(=O)[nH]1	-2.8	-1.4	2.0	10.8*	6.6	0.7	-2.2
O=C(Cc1ccc(Br)cc1)OCC(=O)c1ccc[nH]1	4.7	-0.7	.	2.1	3.7	-1.2	.
O=C(c1ccc(-c2cccc(C(F)(F)F)c2)o1)N1CCCCCCC1	-9.8	2.6	.	-0.1	-13.7	3.6	.
CCc1ccc2c(CC(=O)NNC(=O)c3ccncc3)coc2c1	-5.6	1.0	.	-1.8	-4.3	2.0	.
CC(NC(=O)CN1C(=O)NC2(CCCCCCC2)C1=O)c1ccccc1 (stereo unspecified)	-10.3	-1.2	.	9.5*	4.5	4.1	-0.1
O=C(CN1C(=O)CSc2ncccc21)Nc1cccc(Cl)c1	-31.3	2.8	-4.7	-3.0	-16.6	10.3	.
CC[C@]12c3[nH]c4cc(-c5ccco5)ccc4c3CCN1C(=O)[C@@H](CC(=O)NCc1cccc(C(F)(F)F)c1)C[C@@H]2C(=O)N1CCN(C(=O)c2ccco2)CC1	-12.1	0.2	.	.	-0.8	3.5*	.
COC(=O)c1ccc(NC(=O)c2cc(-c3ccccn3)nc3ccccc23)cc1	-5.2	-0.6	-4.4	7.5*	2.7	1.9	1.6
CNC(=S)N/N=C/c1ccc(OCC(=O)Nc2c(C)cc(C)cc2C)c(OC)c1	-7.0	1.4	-13.3	0.0*	-8.2	2.0	-1.3
OC(c1ccc(Cl)cc1)c1nccc2ccccc12 (stereo unspecified)	8.2	-1.2	-3.5	5.5*	6.8	5.1	-5.9
Cc1ccc(Nc2nc(NCC3CCCO3)nc(N)c2[N+](=O)[O-])cc1C (stereo unspecified)	-1.6	0.4	4.4	0.0*	-2.3	5.5	-0.1
Cc1cc(/C=C2\SC(=S)N(C)C2=O)c(C)n1-c1ccccc1O	-2.0	13.5	.	-5.8	-71.9	0.7	.
O=C(COc1ccc(Cl)cc1Br)OCC(=O)c1ccc[nH]1	15.2	-2.3	.	-2.2	8.8	1.8	.
COc1cc(/C=N/Nc2ccccc2[N+](=O)[O-])cc(OC)c1O	-9.2	4.0	-0.9	-3.1	-18.7	3.3	.
c1ccc(Cn2nnnc2CN2CCCC2)cc1	-25.0	-1.0	0.4	4.8*	5.4	-2.6	1.7
COC(=O)c1cc2c(s1)CS(=O)C2 (stereo unspecified)	7.0	-0.9	1.8	3.5	4.8	12.1*	.
CC1(c2ccccc2Br)NC(=O)N(CC(=O)NC2CCCCC2)C1=O (stereo unspecified)	-4.9	-3.7	.	-1.9	15.1	2.0	.
CN(CC(=O)Nc1ccccc1C(F)(F)F)C(=O)CSc1nnc(-c2ccncc2)n1C	-6.2	-2.2	.	-0.8	8.6	-4.2	.
O=C(O)c1cc(-c2ccccc2Cl)n(-c2ccc(F)cc2)n1	-5.7	-2.9	1.5	8.0*	13.8	1.5	-1.7
Cc1ccc(C(=O)N2CCN(c3cccc(C)c3C)CC2)cc1S(=O)(=O)N1CCOCC1	3.1	2.2	.	-4.2	-9.0	-1.2	.
OCCC1CN(Cc2c(F)cccc2Cl)CCN1C1CCCC1 (stereo unspecified)	6.6	-1.9	4.7	8.1*	9.9	-2.4	-0.5
O=C(Nc1cc(S(=O)(=O)Nc2ccccc2F)ccc1Cl)c1ccc(F)cc1F	7.3	-0.2	.	-5.2	1.2	-1.9	.
CCOc1ccccc1Nc1cc2n(c(=O)n1)CCc1cc(OC)c(OC)cc1-2	-20.2	-1.2	-11.1	12.1*	5.9	5.5	-0.7
COc1ccc(S(=O)(=O)N2CCCCC2)cc1NC(=O)c1cccc(S(=O)(=O)N2CC(C)OC(C)C2)c1 (stereo unspecified)	-4.8	-0.5	.	.	2.1	1.8	.
N#CCCN(C(=O)CSc1nc2ccccc2c(=O)[nH]1)c1ccc(F)cc1	16.5	-3.9	.	-0.3	15.1	9.5	.
SMILES	HTR5A inv ag	MOR-DOR ag	p-CIP stab down	MIN6 prolif-1	MOR-DOR inv ag	HTR5A ag	MIN6 prolif-2
O=C(CSc1nc2ncc(Cl)cc2[nH]1)N1CCC(Cc2ccccc2)CC1	10.2	-2.2	.	-0.8	9.3	-4.1	.
COc1cc(OC)cc(-c2c(-c3cccs3)c3cc(-c4cccc5[nH]ccc45)ccc3n2C)c1	2.6	1.2	.	-6.4	-6.8	-1.0	.
N#C/C(=C/c1ccco1)C(N)=S	12.0	0.5	-2.6	0.0	-2.7	1.4	.
O=C(c1cc2ccccc2oc1=O)N1CCN(Cc2ccc3c(c2)OCO3)CC1	-2.2	-0.9	-1.3	4.2	5.4	1.3	.
COc1ccc(/C=N\NC(=O)CNC(=O)C2COc3ccccc3O2)cc1[N+](=O)[O-] (stereo unspecified)	13.8	-0.8	-3.6	13.6*	3.9	5.8	-1.1
CCOC(=O)C1CCN(C(=O)c2cc3c(-c4ccc(OC)c(OC)c4)nn(C)c3s2)CC1	-38.1	-0.8	-17.3	12.2*	4.5	-2.7	-4.0
O=C(O)C1=C(C(=O)O)C2C=CC1C2	-20.6	-2.9	.	.	14.3	5.3	.
Cc1ccc(OCC(=O)N2CC3(C)CC2CC(C)(C)C3)cc1 (stereo unspecified)	-5.6	-0.2	-7.3	6.8*	1.4	1.8	-5.6
Cc1cccc(N2CCN(C(=S)NC3CCCCC3)CC2)c1C	-5.0	2.1	-1.7	7.9*	-10.7	2.2	0.2
C=CCOC(=O)Nc1ccc(Cl)cc1NC(=O)OCC=C	-16.7	-1.1	-7.3	-1.4	6.5	6.4	.
Cc1ccc2nc(-c3ccccc3)cc(C(=O)NCC3CCCO3)c2c1 (stereo unspecified)	.	.	7.9	-1.7	.	.	.
O=C(NCc1ccc(Cl)cc1)C1CCCN(c2ncnc3c2nc2n3CCCCC2)C1 (stereo unspecified)	17.8	-2.4	2.3	4.3	12.5	12.9*	.
Cc1[nH]nc2ncc(C(=O)c3ccccc3O)cc12	-9.6	-0.7	7.1	11.9*	3.8	0.8	2.5
COc1ccc(CCNC(=O)COC(=O)Cc2c[nH]c3ccccc23)cc1OC	3.0	-1.5	.	-0.6	7.9	-0.8	.
NS(=O)(=O)c1ccc(NC(=O)c2ccc3c(c2)CCCC3)cc1	6.5	-1.2	-12.5	5.3*	6.4	1.7	-0.4
O=c1[nH]c2ccc(Cl)cc2c(=O)n1Cc1ccco1	8.4	-2.9	-6.2	7.2*	13.5	5.9	-2.4
CCN(CC)CCN(C(=O)CN1C(=O)c2ccccc2C1=O)c1nc2cc3c(cc2s1)OCO3	-15.8	-0.4	-9.6	10.3*	1.9	-1.6	-1.8
